The source made the active and inactive calls. Unless noted, no rule for the calls is given here.
Key:
[1] = resazurin metabolic signal in HepG2 cells – cell-based, resazurin fluorescence, 24 h, PK04 Diversity Set, profiling panel (AID 1172); settings: HepG2 viability, higher = more signal
[2] = budding yeast growth changes without added modifier – OD600, strain BY4716, 24 h, basal condition, primary screen (AID 1173); settings: S. cerevisiae BY4716 growth, OD600, 24 h; higher = more signal, called active from +8 up or from −8 down
[3] = viability profiling in MM1S myeloma cells – cell-based, resazurin fluorescence, basal, 24 h, PK04 Diversity Set, profiling panel (AID 1174); settings: higher = more signal, called active from +8 up or from −8 down;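 also: MM1S multiple myeloma cell line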
[4] = target: Dihydroorotate dehydrogenase (quinone), mitochondrial (Plasmodium falciparum (isolate 3D7)) (UniProt Q08210); experiment: inhibition of P. falciparum DHODH – biochemical, C-terminal His tag, absorbance 600 nm, primary screen (AID 1175); settings: PfDHODH enzyme, DCIP absorbance 600 nm; higher = more signal, called active from +8 up or from −8 down;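 also: recombinant parasite enzyme with a five histidine tag at its C terminus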
[5] = inhibition of PAO1 biofilm formation – strain PAO1, LB-PBS medium, absorbance 600 nm, primary screen (AID 1176); settings: P. aeruginosa PAO1 growth/biofilm, A600, 12 h; higher = more signal
[6] = growth modulation of vineyard yeast isolate – strain RM11-1a, OD600, basal, 24 h, primary screen (AID 1177);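 also: cultures grown under basal conditions with no added stressor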; settings: S. cerevisiae RM11-1a growth, OD600, 24 h; higher = more signal, called active from +8 up or from −8 down
[7] = growth of efflux-deficient E. coli DRC39 – strain DRC39, OD650, 24 h, E. coli filamentation inducers, primary screen (AID 1178);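 also: growth measured as culture turbidity by optical density at 650 nm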; settings: E. coli DRC39 acrAB, higher = more signal, called active from +8 up or from −8 down
[8] = growth of efflux-deficient E. coli DRC39 – strain DRC39, OD650, 48 h, E. coli filamentation inducers, primary screen (AID 1179);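 also: screen aims at cell division blockers that make cells filament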; settings: E. coli DRC39 delta-acrAB growth, higher = more signal, called active from +8 up or from −8 down
[9] = viability profiling in RPMI8226 myeloma cells – cell-based, resazurin fluorescence, basal, 24 h, PK04 Diversity Set, profiling panel (AID 1180); settings: higher = more signal;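 also: RPMI8826 multiple myeloma cell line at 5000 cells per well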
[10] = target: E3 ubiquitin-protein ligase XIAP (Homo sapiens) (UniProt P98170); experiment: small molecules binding XIAP protein – biophysical, small-molecule microarray, fluorescence 635 nm, primary screen (AID 1181); settings: higher = more signal;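 also: score merges 667 nm emission and signal to noise over triplicate slides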
[11] = tested on: XIP peptide (Xip251-270) binding; experiment: XIP fragment 251-270 binding compounds – biochemical, small-molecule microarray, fluorescence 635/667 nm, 0.1 µg/mL protein, primary screen (AID 1182); settings: fluorescent protein binding, 635 nm, higher = more signal, called active from +8 up or from −8 down
[12] = tested on: XIP peptide (Xip251-270); experiment: compounds binding XIP fragment 251-270 – biochemical, small-molecule microarray, fluorescence 635/667 nm, 0.5 µg/mL protein, primary screen (AID 1183); settings: fluorescence 635 nm, higher = more signal
[13] = blood-stage malaria parasite viability loss – strain 3D7, DAPI fluorescence, 100 nL, primary screen (AID 1184);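 also: parasites grown inside human red blood cells in medium with human serum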; settings: P. falciparum 3D7 growth, 3 d, higher = more signal
[14] = target: Homeobox protein Hox-A13 (Mus musculus) (UniProt Q62424); experiment: disruptors of Hoxa13 oligonucleotide interaction – biochemical, fluorescence polarization, labeled oligonucleotide, primary screen (AID 1185); settings: Hoxa13:DNA binding, 15 min, higher = more signal, called active from +8 up or from −8 down
[15] = blockers of DNA damage checkpoint Chk1 activation – imaging, HeLa, hydroxyurea, phospho-Chk1 antibody, percent positive cells, primary screen (AID 1186); settings: hydroxyurea-induced phospho-Chk1 immunofluorescence imaging, higher = more signal
[16] = blockers of DNA damage checkpoint Chk1 activation – imaging, HeLa, hydroxyurea, phospho-Chk1 nuclear intensity, primary screen (AID 1187); settings: hydroxyurea-induced phospho-Chk1 immunofluorescence imaging, higher = more signal

E3 ubiquitin-protein ligase XIAP (Homo sapiens), sequence (P98170 whole entry, looked up, the tested form may be a part): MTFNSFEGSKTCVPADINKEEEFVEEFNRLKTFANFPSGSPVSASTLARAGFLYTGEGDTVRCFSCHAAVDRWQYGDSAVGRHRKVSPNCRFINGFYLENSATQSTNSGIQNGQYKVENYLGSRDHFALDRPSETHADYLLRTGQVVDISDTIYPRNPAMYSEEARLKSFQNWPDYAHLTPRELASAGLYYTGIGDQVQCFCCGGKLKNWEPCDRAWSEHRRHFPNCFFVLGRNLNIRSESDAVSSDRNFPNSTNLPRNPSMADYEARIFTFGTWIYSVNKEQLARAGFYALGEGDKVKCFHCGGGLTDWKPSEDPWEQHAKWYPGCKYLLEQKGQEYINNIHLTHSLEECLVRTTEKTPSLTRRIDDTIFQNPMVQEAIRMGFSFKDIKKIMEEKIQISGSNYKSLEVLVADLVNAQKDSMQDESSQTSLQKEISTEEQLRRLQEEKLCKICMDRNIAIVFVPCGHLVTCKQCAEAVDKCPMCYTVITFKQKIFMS
Dihydroorotate dehydrogenase (quinone), mitochondrial (Plasmodium falciparum (isolate 3D7)), sequence (Q08210 whole entry, looked up): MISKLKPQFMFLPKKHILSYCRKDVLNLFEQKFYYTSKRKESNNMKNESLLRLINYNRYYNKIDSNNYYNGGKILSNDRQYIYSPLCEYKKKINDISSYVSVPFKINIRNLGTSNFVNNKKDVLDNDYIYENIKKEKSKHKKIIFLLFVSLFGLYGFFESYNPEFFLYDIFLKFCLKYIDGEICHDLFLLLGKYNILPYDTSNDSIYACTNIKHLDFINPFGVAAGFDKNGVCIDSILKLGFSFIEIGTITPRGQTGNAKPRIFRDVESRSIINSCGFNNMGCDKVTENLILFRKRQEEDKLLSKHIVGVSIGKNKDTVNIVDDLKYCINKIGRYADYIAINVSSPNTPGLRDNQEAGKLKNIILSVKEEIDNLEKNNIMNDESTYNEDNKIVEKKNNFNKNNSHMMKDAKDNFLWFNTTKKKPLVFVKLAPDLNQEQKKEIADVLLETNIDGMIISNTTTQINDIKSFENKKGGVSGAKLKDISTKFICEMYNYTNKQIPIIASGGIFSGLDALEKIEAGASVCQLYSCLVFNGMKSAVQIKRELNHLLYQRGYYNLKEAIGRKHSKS
Homeobox protein Hox-A13 (Mus musculus), sequence (Q62424 whole entry, looked up): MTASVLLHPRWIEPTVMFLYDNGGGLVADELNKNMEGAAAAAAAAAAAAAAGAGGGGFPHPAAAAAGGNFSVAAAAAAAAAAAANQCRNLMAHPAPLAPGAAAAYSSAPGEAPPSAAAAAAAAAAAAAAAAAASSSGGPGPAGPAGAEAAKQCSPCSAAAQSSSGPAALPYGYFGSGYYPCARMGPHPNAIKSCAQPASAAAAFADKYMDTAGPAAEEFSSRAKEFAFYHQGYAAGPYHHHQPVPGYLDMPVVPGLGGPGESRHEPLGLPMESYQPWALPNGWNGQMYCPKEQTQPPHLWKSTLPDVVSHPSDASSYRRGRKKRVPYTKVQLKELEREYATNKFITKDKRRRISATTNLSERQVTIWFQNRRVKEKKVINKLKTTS

Row | Compound | z-score [1] | z-score [2] | z-score [3] | composite z-score [4] | z-score [5] | z-score [6] | z-score [7] | z-score [8] | z-score [9] | composite z-score [10] | composite z-score [11] | composite z-score [12] | z-score [13] | z-score [14] | z-score [15] | z-score [16]
1 | COc1ccc([Si](C)(C)[C@@H]2[C@@H](CC(=O)N3CCC[C@H]3CO)O[C@]3(C(=O)N(Cc4ccc(N5C(=O)c6cccc7cccc5c67)cc4)c4ccccc43)[C@H]2C)cc1 | -2.57 | 0.165 (inactive) | -2.82 (inactive) | -0.0108 (inactive) | -0.012 (inactive) | 1.36 (inactive) | 0.3 (inactive) | -0.138 (inactive) | -4.75 | -0.0386 | 0.353 (inactive) | 0.792 | -2.09 | -3.19 (inactive) | 0.48 (inactive) | 0.451 (inactive)
2 | COc1ccc([Si](C)(C)[C@H]2[C@H](CC(=O)N3Cc4ccccc4C[C@H]3CO)O[C@@]3(C(=O)N(Cc4cccc(N5CCCCC5=O)c4)c4ccccc43)[C@@H]2C)cc1 | -0.376 | -0.704 (inactive) | -2.39 (inactive) | -0.614 (inactive) | 1.42 (inactive) | 0.662 (inactive) | -0.235 (inactive) | -0.435 (inactive) | -1.74 | 0.208 | 0.573 (inactive) | 0.743 | -1.62 | -3.09 (inactive) | -0.507 (inactive) | -0.35 (inactive)
3 | COC(=O)[C@@]1(Cc2ccc(F)cc2)[C@H]2c3cc(C(=O)N4CCCC4)n(CCc4c[nH]c5ccc(OC)cc45)c3C[C@H]2CN1C(=O)c1ccccc1 | -0.946 | 0.813 (inactive) | -2.53 (inactive) | -3.91 (inactive) | 3.29 (inactive) | 0.622 (inactive) | -0.137 (inactive) | -0.72 (inactive) | -3.36 | 0.498 | 0.804 (inactive) | 0.727 | -1.74 | -3.53 (inactive) | -0.371 (inactive) | -0.199 (inactive)
4 | CN1C2C=C(CCCO)C(C3C(=O)N(C(N)=O)C(=O)C32)C1c1cccs1 (stereo not drawn) | -1 | 0.53 (inactive) | -0.135 (inactive) | 0.837 (inactive) | -0.329 (inactive) | 1.37 (inactive) | -0.967 (inactive) | -0.837 (inactive) | -0.69 | 3.82 | 0.0931 (inactive) | -0.301 | -0.29 | -8.5 (active) | -0.443 (inactive) | 0.133 (inactive)
5 | COCCOC(=O)N1C(=O)[C@@]2(c3cc(C#CC4=CCCCC4)ccc31)[C@H](C(=O)N1CCN(c3ncccn3)CC1)[C@H]1C(=O)O[C@H](c3ccccc3)[C@H](c3ccccc3)N1[C@@H]2c1ccc(O)cc1 | -0.173 | 1.14 (inactive) | -1.81 (inactive) | 0.332 (inactive) | 1.16 (inactive) | 1.69 (inactive) | -0.766 (inactive) | -0.0604 (inactive) | -0.765 | 0.0589 | 0.481 (inactive) | 0.685 | -1.29 | 0.446 (inactive) | 0.247 (inactive) | 0.0658 (inactive)
6 | CO[C@H]1O[C@H](CO)[C@@H](OC(=O)Nc2ccccc2-c2ccccc2)[C@H](OC(=O)Nc2ccc3c(c2)OCO3)[C@@H]1OC(=O)Nc1ccc2c(c1)OCO2 | -1.18 | 1.03 (inactive) | -1.38 (inactive) | -0.289 (inactive) | 1.86 (inactive) | 2.9 (inactive) | 0.999 (inactive) | -0.124 (inactive) | -1.12 | 0.227 | 0.882 (inactive) | 0.801 | -2.17 | -3.65 (inactive) | -0.0753 (inactive) | 0.24 (inactive)
7 | C=C(C(=O)CC[C@H](OC(=O)c1cccnc1)c1ccc(CO)o1)C(C)C | -0.499 | -1.02 (inactive) | -0.323 (inactive) | -3.18 (inactive) | 0.354 (inactive) | -0.811 (inactive) | -0.645 (inactive) | -0.631 (inactive) | -0.74 | -0.187 | 1.43 (inactive) | 0.62 | 0.566 | -5.25 (inactive) | 0.286 (inactive) | -0.0632 (inactive)
8 | C=CC[C@]12N=C(c3ccc(OCCCO)cc3)O[C@H]1c1ccccc1N(C)C2=O | -0.782 | -1.62 (inactive) | -1.54 (inactive) | 0.582 (inactive) | 0.345 (inactive) | 1.27 (inactive) | 0.105 (inactive) | -0.487 (inactive) | -1.28 | -0.031 | 2.91 (inactive) | 0.842 | -2.33 | -4.31 (inactive) | -0.0503 (inactive) | -0.394 (inactive)
9 | Cc1ccc(S[C@]2(C(=O)NCc3ccccc3)CC(=O)N(C(C)C)[C@@H]2c2ccc(CO)cc2I)cc1 | 0.059 | -1.93 (inactive) | -1.63 (inactive) | -0.335 (inactive) | -0.0807 (inactive) | -0.964 (inactive) | 0.484 (inactive) | 0.329 (inactive) | -2.35 | -0.253 | 1.17 (inactive) | 0.809 | 0.257 | -2.88 (inactive) | 0.422 (inactive) | 0.953 (inactive)
10 | O=C1O[C@@H](c2ccccc2)[C@@H](c2ccccc2)N2[C@@H](c3ccccc3OCCO)[C@]3(C(=O)Nc4ccc(C#CC5=CCCCC5)cc43)[C@@H](C(=O)NC[C@H](O)c3ccccc3)[C@H]12 | -1.33 | 0.961 (inactive) | -7.07 (inactive) | 0.578 (inactive) | 0.787 (inactive) | 0.979 (inactive) | -0.0029 (inactive) | -0.208 (inactive) | -5.79 | -0.16 | 0.409 (inactive) | 0.0598 | -1.7 | 1.62 (inactive) | -0.336 (inactive) | -0.415 (inactive)
11 | COc1cc2c(cc1OC)CN(C(=O)[C@H]1[C@@H]3C(=O)O[C@@H](c4ccccc4)[C@@H](c4ccccc4)N3[C@@H](c3ccc(OCCO)cc3)[C@]13C(=O)Nc1ccc(C#CCCO)cc13)CC2 | 0.687 | 2.35 (inactive) | 0.113 (inactive) | 0.129 (inactive) | 1.56 (inactive) | 2.49 (inactive) | -0.321 (inactive) | -0.61 (inactive) | 0.969 | -0.351 | 0.527 (inactive) | 0.692 | -2.06 | 1.96 (inactive) | 0.0312 (inactive) | 0.157 (inactive)
12 | O=C1O[C@@H](c2ccccc2)[C@@H](c2ccccc2)N2[C@@H](c3ccc(O)cc3)[C@]3(C(=O)Nc4ccc(C#CCCO)cc43)[C@@H](C(=O)Nc3nc4ccccc4s3)[C@H]12 | 0.43 | 0.442 (inactive) | 0.307 (inactive) | -0.292 (inactive) | 0.513 (inactive) | 0.948 (inactive) | -0.0791 (inactive) | 0.282 (inactive) | 0.73 | -0.0918 | 0.336 (inactive) | 0.732 | 0.204 | -0.524 (inactive) | 0.151 (inactive) | 0.283 (inactive)
13 | COc1ccc(C(O)C2C=CC3C(=O)N(Cc4ccccc4)C(=O)C3N2n2cnnc2)c2ccccc12 (stereo not drawn) | -1.05 | 0.373 (inactive) | -1.47 (inactive) | -0.609 (inactive) | -0.722 (inactive) | -0.975 (inactive) | -0.597 (inactive) | -0.706 (inactive) | -1.06 | 0.176 | 1.09 (inactive) | 0.537 | -1.05 | -1.49 (inactive) | -0.525 (inactive) | -0.966 (inactive)
14 | CC(C)OC(=O)CC(=O)CC(O)c1cccc(C#N)c1 (stereo not drawn) | 0.532 | -0.167 (inactive) | 0.343 (inactive) | -1.29 (inactive) | 0.533 (inactive) | -0.828 (inactive) | 0.283 (inactive) | 1.93 (inactive) | -0.0069 | -0.267 | 0.768 (inactive) | 0.778 | 0.612 | -0.542 (inactive) | -0.467 (inactive) | -0.295 (inactive)
15 | C=C[C@@H](COC(C)=O)NS(=O)(=O)c1ccc(Br)cc1 | -1.44 | -11.8 (active) | -1.82 (inactive) | -0.502 (inactive) | -0.152 (inactive) | 0.628 (inactive) | -0.528 (inactive) | 0.0818 (inactive) | -0.978 | -0.184 | 0.0525 (inactive) | 0.113 | 0.4 | 0.34 (inactive) | -0.249 (inactive) | -0.227 (inactive)
16 | COc1c(C)cc(-c2cc3c(c(-c4ccccc4)n2)[Si](C(C)C)(C(C)C)OC3)cc1C | 0.0316 | 0.256 (inactive) | 0.416 (inactive) | -0.149 (inactive) | 0.173 (inactive) | -0.741 (inactive) | 0.762 (inactive) | 0.319 (inactive) | 0.798 | 0.205 | 0.518 (inactive) | -0.479 | -1.03 | -0.238 (inactive) | -0.645 (inactive) | -0.268 (inactive)
17 | COCCCNC(=O)[C@@]1(Sc2ccc(C)cc2)CC(=O)N(C2Cc3ccccc3C2)[C@@H]1c1ccc(CO)cc1I | -0.0076 | -2.87 (inactive) | -2.79 (inactive) | -0.591 (inactive) | 0.196 (inactive) | -0.429 (inactive) | -0.0635 (inactive) | 0.0605 (inactive) | -2.31 | 0.108 | 0.0203 (inactive) | -0.314 | 0.701 | -2.28 (inactive) | 0.542 (inactive) | 0.94 (inactive)
18 | C=C(CCCC)C(=O)CC[C@@H](OC(=O)c1cccnc1)c1ccccc1OCCO | 0.0748 | -3.02 (inactive) | -1.22 (inactive) | -2.63 (inactive) | -0.153 (inactive) | 0.231 (inactive) | 0.604 (inactive) | 0.448 (inactive) | -2.39 | 0.0325 | -0.451 (inactive) | -0.0138 | -3.08 | -3.61 (inactive) | -0.383 (inactive) | -0.227 (inactive)
